Experimental data reported in PubChem BioAssay (NCI).
Compounds without any hit were thinned out: in the full panel of roughly 79,000, 15% have a hit. Activity calls are given as the source filed them. No stated cut-off is given here; in the data, active means growth inhibition above about 70%; inactive means the rest.

Tests used:
[1] = NCI Yeast Anticancer Drug Screen. Data for the mlh1 strain (AID 171);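 further: 0% = growth of vehicle-treated control cultures of the same strain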; details: S. cerevisiae mlh1 strain growth inhibition, active compounds read high
Outline: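 Here the genetically defined yeast mutant is grown with each compound, and the extent to which its growth falls below that of vehicle-exposed cells is reported.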

[2] = NCI Yeast Anticancer Drug Screen. Data for the mlh1 rad18 strain (AID 175); details: S. cerevisiae mlh1 rad18 strain growth inhibition, active compounds read high
Outline: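 In this whole-cell yeast screen, a strain with altered DNA damage repair is challenged with compound, and its growth is measured against matched vehicle-treated controls.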

[3] = NCI Yeast Anticancer Drug Screen. Data for the rad18 strain (AID 177); details: S. cerevisiae rad18 mutant growth inhibition, active compounds read high
Outline: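 Screen uses a yeast strain with a defined lesion in DNA damage repair; compound effect is read as loss of growth compared to untreated vehicle cultures.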

[4] = NCI Yeast Anticancer Drug Screen. Data for the rad52 strain (AID 147);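 further: 0% = growth of vehicle-treated control cultures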; details: S. cerevisiae rad52 mutant growth inhibition, active compounds read high
Outline: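 Measured: yeast growth inhibition. System: strain with a defined DNA damage repair alteration. Reference: vehicle-treated control cultures.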

[5] = NCI Yeast Anticancer Drug Screen. Data for the wt1 strain (AID 149);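 further: 0% = growth of vehicle-treated wt1 cultures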; details: S. cerevisiae wt1 strain (SPY 50644) growth inhibition, active compounds read high
Outline: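 Using yeast strain wt1, compound-induced growth inhibition was determined against vehicle-treated cultures.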

[6] = NCI Yeast Anticancer Drug Screen. Data for the rad50EPP+ strain (AID 151);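 further: 0% = growth of vehicle-treated control cultures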; details: S. cerevisiae rad50 mutant strain, active compounds read high
Outline: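 One strain with a rad50 alteration (rad50EPP+) was compound-treated, its growth then compared to that of vehicle controls.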

[7] = NCI Yeast Anticancer Drug Screen. Data for the rad50 strain (AID 155);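 further: 0% = growth of vehicle-only cultures of the same strain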; details: S. cerevisiae rad50 strain growth inhibition, active compounds read high
Outline: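 Relative growth inhibition (compound vs vehicle) was measured in yeast with a defined repair-gene alteration.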

[8] = NCI Yeast Anticancer Drug Screen. Data for the mec2-1 strain (AID 157); details: S. cerevisiae mec2-1 strain, active compounds read high
Outline: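 Test agents were screened against the mec2-1 yeast strain, with defined DNA repair or cell cycle alteration. Growth was scored as inhibition against vehicle-only controls.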

[9] = NCI Yeast Anticancer Drug Screen. Data for the rad14 strain (AID 159);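 further: 0% = growth of vehicle-treated control cultures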; details: S. cerevisiae rad14 strain growth inhibition, active compounds read high
Outline: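 Screen for anticancer potential: a yeast strain altered in DNA damage repair is grown with compound, and reduced growth is quantified against vehicle controls.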

[10] = NCI Yeast Anticancer Drug Screen. Data for the CLN2oe strain (AID 163);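 further: 0% = growth of vehicle-only control cultures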; details: S. cerevisiae CLN2oe strain, active compounds read high
Outline: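 Here, growth inhibition in a cell-cycle-altered yeast strain after compound exposure was quantified against vehicle control growth.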

[11] = NCI Yeast Anticancer Drug Screen. Data for the cln2 rad14 strain (AID 165);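 further: 0% = growth equal to vehicle treated cultures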; details: S. cerevisiae cln2 rad14 strain, active compounds read high
Outline: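 Growth of compound-exposed yeast (cln2 rad14 genotype) measured and expressed as inhibition relative to vehicle.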

[12] = NCI Yeast Anticancer Drug Screen. Data for the bub3 strain (AID 167); details: S. cerevisiae bub3 mutant strain, active compounds read high
Outline: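 Screening used yeast with an engineered genetic alteration affecting cell cycle control. Compound-exposed cultures were compared with vehicle cultures, and reduced growth was taken as inhibition.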

[13] = NCI Yeast Anticancer Drug Screen. Data for the wt2 strain (AID 169);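 further: 0% = growth of vehicle-treated yeast cultures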; details: S. cerevisiae wt2 strain growth inhibition, active compounds read high
Outline: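 Genetically defined yeast strains from a DNA-repair/cell-cycle panel were used. Compound-exposed yeast growth was measured, and the inhibition was calculated relative to vehicle treatment.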

[14] = NCI Yeast Anticancer Drug Screen. Data for the sgs1 strain (AID 173);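 further: 0% = growth of vehicle-only control cultures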; details: S. cerevisiae sgs1 mutant, active compounds read high
Outline: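 Relative growth inhibition, referenced to vehicle, was determined in a yeast strain with a defined alteration affecting DNA damage repair or cell cycle control after compound exposure.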

[15] = at 5.0 µM (retest, dose inferred, filed as 0.5)
[16] = at 50.0 µM (retest, dose inferred, filed as 5.0)

Measured: growth inhibition

COC(=O)c1oc([N+](=O)[O-])c(Cl)c1Cl
active: [1]; at 33.0 µM 99% | [1]; at 100.0 µM 99% | [2]; [16] 99% | [2]; at 50.0 µM 99.5% | [3]; at 1.2 µM 93% | [3]; at 3.7 µM 92% | [3]; at 11.0 µM 89% | [3]; at 33.0 µM 98% | [3]; at 100.0 µM 99%
inactive: [2]; [15] 58%

C=Cc1cnc([N+](=O)[O-])n1C
inactive: [4]; at 1.2 µM 2% | [4]; at 3.7 µM 35% | [4]; at 11.0 µM 65% | [5]; at 1.2 µM 13% | [5]; at 3.7 µM 21% | [5]; at 11.0 µM 19% | [5]; at 33.0 µM 39% | [6]; at 1.2 µM -1% | [6]; at 3.7 µM 15% | [6]; at 11.0 µM 41% | [7]; at 1.2 µM 3% | [7]; at 3.7 µM 17% | [7]; [15] 23% | [7]; at 11.0 µM 52% | [8]; at 1.2 µM 11% | [8]; at 3.7 µM 3% | [8]; [15] 0% | [8]; at 11.0 µM 26% | [9]; at 1.2 µM -1% | [9]; at 3.7 µM 25% | [10]; at 1.2 µM -14% | [10]; at 3.7 µM 8% | [10]; at 11.0 µM 14% | [10]; at 33.0 µM 33% | [11]; [15] 39% | [12]; at 1.2 µM -5% | [12]; at 3.7 µM -2% | [12]; [15] 8% | [12]; at 11.0 µM -2% | [12]; at 33.0 µM 20% | [12]; [16] 69% | [13]; at 1.2 µM -31% | [13]; at 3.7 µM -43% | [13]; at 11.0 µM -34% | [13]; at 33.0 µM 63% | [1]; at 1.2 µM -4% | [1]; at 3.7 µM 7% | [1]; at 11.0 µM 18% | [1]; at 33.0 µM 44% | [14]; at 1.2 µM 22% | [14]; at 3.7 µM 51% | [14]; at 11.0 µM 69%
active: [4]; at 33.0 µM 85% | [4]; at 100.0 µM 95% | [5]; at 100.0 µM 85% | [6]; at 33.0 µM 82% | [6]; at 100.0 µM 91% | [7]; at 33.0 µM 86% | [7]; [16] 87% | [7]; at 50.0 µM 78.5% | [7]; at 100.0 µM 94% | [8]; at 33.0 µM 87% | [8]; [16] 94% | [8]; at 50.0 µM 85.7% | [8]; at 100.0 µM 95% | [9]; at 11.0 µM 76% | [9]; at 33.0 µM 96% | [9]; at 100.0 µM 98% | [10]; at 100.0 µM 86% | [11]; [16] 93% | [11]; at 50.0 µM 90.2% | [12]; at 50.0 µM 82.1% | [12]; at 100.0 µM 82% | [13]; at 100.0 µM 96% | [1]; at 100.0 µM 90% | [14]; at 33.0 µM 85% | [14]; at 100.0 µM 92% | [2]; [15] 79% | [2]; [16] 90% | [2]; at 50.0 µM 90.2% | [3]; at 1.2 µM 85% | [3]; at 3.7 µM 92% | [3]; at 11.0 µM 94% | [3]; at 33.0 µM 94% | [3]; at 100.0 µM 94%

Oc1ccc(Br)cc1C=NC1CCCCC1
active: [4]; at 33.0 µM 95% | [4]; at 100.0 µM 98% | [5]; at 33.0 µM 91% | [5]; at 100.0 µM 99% | [6]; at 33.0 µM 74% | [6]; at 100.0 µM 93% | [7]; at 33.0 µM 97% | [7]; at 50.0 µM 78.9% | [7]; at 100.0 µM 97% | [8]; at 33.0 µM 94% | [8]; at 50.0 µM 88.5% | [8]; at 100.0 µM 99% | [9]; at 11.0 µM 85% | [9]; at 33.0 µM 99% | [9]; at 100.0 µM 99% | [10]; at 100.0 µM 98% | [11]; [16] 99% | [12]; [16] 99% | [12]; at 50.0 µM 87% | [12]; at 100.0 µM 97% | [13]; at 33.0 µM 74% | [13]; at 100.0 µM 99% | [1]; at 33.0 µM 96% | [1]; at 100.0 µM 99% | [14]; at 33.0 µM 92% | [14]; at 100.0 µM 98% | [2]; at 50.0 µM 77% | [3]; at 33.0 µM 92% | [3]; at 100.0 µM 97%
inactive: [4]; at 1.2 µM 0% | [4]; at 3.7 µM 15% | [4]; at 11.0 µM 35% | [5]; at 1.2 µM -24% | [5]; at 3.7 µM -18% | [5]; at 11.0 µM 6% | [6]; at 1.2 µM 3% | [6]; at 3.7 µM 12% | [6]; at 11.0 µM 35% | [7]; at 1.2 µM -14% | [7]; at 3.7 µM -18% | [7]; [15] 44% | [7]; at 11.0 µM 49% | [7]; [16] 45% | [8]; at 1.2 µM -24% | [8]; at 3.7 µM -21% | [8]; [15] 47% | [8]; at 11.0 µM 11% | [8]; [16] 60% | [9]; at 1.2 µM 15% | [9]; at 3.7 µM 24% | [10]; at 1.2 µM -3% | [10]; at 3.7 µM 1% | [10]; at 11.0 µM 12% | [10]; at 33.0 µM 39% | [11]; [15] 53% | [11]; at 50.0 µM 57% | [12]; at 1.2 µM -4% | [12]; at 3.7 µM 2% | [12]; [15] 46% | [12]; at 11.0 µM 5% | [12]; at 33.0 µM 59% | [13]; at 1.2 µM -2% | [13]; at 3.7 µM 0% | [13]; at 11.0 µM 15% | [1]; at 1.2 µM -6% | [1]; at 3.7 µM 17% | [1]; at 11.0 µM 59% | [14]; at 1.2 µM 7% | [14]; at 3.7 µM 6% | [14]; at 11.0 µM 39% | [2]; [15] 32% | [2]; [16] 53% | [3]; at 1.2 µM 5% | [3]; at 3.7 µM 11% | [3]; at 11.0 µM 29%
